TDP1 cell noCPT = qHTS for Inhibitors of human tyrosyl-DNA phosphodiesterase 1 (TDP1): qHTS in cells in absence of CPT. DT40 Tdp1-/- hTDP1 cells, no CPT, ATP luminescence, 48 h. Potency, µM (series often up to 46.2 µM), for inactives: at the highest dose activity change, negative = growth inhibition, most hits filed as inhibitors. hit rate 15% among 420,000; also: % is scaled to controls: 0 for no effect and ±100 for the full control effect; nearly all actives have a fitted effect of over 55% in size
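Growth kinetics read by CellTiter-Glo luminescence after ≥48 hr at 37 °C. Cells: DT40 Tdp1-/- stably carrying human TDP1, 400 per well, compound exposure in the absence of CPT (DMSO vehicle).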
HepG2 viability = counter-screen for TGF-b inhibitors: cytotoxicity in HepG2 cells. HepG2 CAGA-GFP viability, ATP luminescence, 18 h. Potency, µM (series often up to 46.1 µM), without a hit: at the highest dose activity change, negative = cytotoxicity, actives largely listed as cytotoxic. hit rate 0.76% among 410,000. AID 588856
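HepG2 CAGA-GFP cells (1000/well, DMEM with 1% FBS) received compound, then TGF-beta at 500 pg/mL final, and were incubated 18 hours at 37 degrees C. Viability was read by CellTiter-Glo luminescence. Media-only wells were set as complete cell-killing and DMSO as no toxicity.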
ATXN viability = cell viability loss in ATXN counter-screen; S2 cells (HEK-293 line with an ATXN2-luciferase reporter) viability, CellTiter-Fluor protease fluorescence, 24 h; Potency, µM (series often up to 56.7 µM), hits mostly cytotoxic; hit rate 0.49% among 400,000; AID 651635; also: nearly all actives have a fitted effect of over 40% in size
TDP1 cell CPT = DT40-hTDP1 cell growth loss with CPT; chicken DT40 Tdp1-/-;hTDP1 cells + 20 nM CPT, ATP luminescence, 48 h; Potency, µM (top dose mostly 46.2 µM), for the others: at the top dose activity change, negative = growth inhibition, usual class: inhibitors; hit rate 12% among 420,000; also: % is scaled to controls: 0 for no effect and ±100 for the full control effect; nearly all actives have a fitted effect of over 55% in size
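Chicken DT40 Tdp1-/- cells complemented with human TDP1, 400 cells/well, exposed to compounds plus 20 nM camptothecin for at least 48 h at 37 C; viability read as ATP content by CellTiter-Glo luminescence.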
ATXN2 expr inh = reduces ATXN2 reporter expression in HEK-293 cells; HEK-293 ATXN2-luciferase reporter, luminescence, 24 h; Potency, µM (doses to about 57 µM), without a hit: at the highest dose activity change, negative = inhibition, usual class: inhibitors; hit rate 0.72% among 360,000; also: % is scaled to controls: 0 for no effect and ±100 for the full control effect; nearly all actives have a fitted effect of over 55% in size
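qHTS (up to 57 uM final) was run with 24 h compound exposure of reporter cells at 37 °C. Each well was multiplexed: SteadyGlo luminescence measured ATXN2-luciferase expression after a fluorogenic Gly-Phe-AFC viability readout (25 uM final).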
TGFb SMAD3 inh = blocks TGF-b signaling; HepG2 CAGA-GFP TGF-b/SMAD3 reporter, GFP fluorescence, 18 h; TGF-beta stimulated, 500 pg/mL final; Potency, µM (titrated, usually from 46.1 µM), for the others: at the highest dose activity, negative = inhibition, usual class: inhibitors; AID 588855; hit rate 1.2% among 410,000; also: % is scaled to controls: 0 for no effect and ±100 for the full control effect; nearly all actives have a fitted effect of over 65% in size
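TGF-beta reporter screen: HEPG2 CAGA-GFP, 1% FBS, 500 pg/mL TGF-beta final, 18 h; per-cell GFP summed per well; curves fitted and categorized by class.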
* hit, by the source's call. This is a sample that favours compounds with a hit; in the whole collection about 17% have one here. Calls follow the shape of the dose curve; as a rule, active = well fitted curve in the direction sought with a large enough effect; inconclusive = small, poorly fitted or top-dose-only effect, or another doubt; inactive = no such curve, though single readings can be large; an effect the other way counts as inactive or inconclusive. Potency is read from the fitted curve at half-maximal effect.

Screening Cc1ccc(CN(C(=O)Cn2nnc3ccccc32)C(C(=O)NCc2ccco2)c2cccs2)cc1 (stereo unspecified) returned TDP1 cell noCPT 23µM*, HepG2 viability 7%, ATXN viability inactive, TDP1 cell CPT inconclusive, ATXN2 expr inh 6% and TGFb SMAD3 inh inconclusive.
Cc1cc(C)c2nc(NCCCNC(=S)NCCCN(C)C)c(C#N)cc2c1 was read as TDP1 cell noCPT 5.8µM*, HepG2 viability -132%, TDP1 cell CPT 5.8µM*, ATXN2 expr inh inconclusive and TGFb SMAD3 inh inconclusive.
CCOC(=O)c1ccc(NC(=O)CSc2nccn2-c2ccc(OCC)cc2)cc1 was read as TDP1 cell noCPT inconclusive, HepG2 viability -41%, ATXN viability inactive, TDP1 cell CPT inconclusive, ATXN2 expr inh -7% and TGFb SMAD3 inh inconclusive.
`O=C(CCCC(=O)c1ccccc1)NCCc1ccccc1F` gave TDP1 cell noCPT 3%, HepG2 viability -2%, ATXN viability inactive, TDP1 cell CPT 5%, ATXN2 expr inh 13% and TGFb SMAD3 inh 3%.
Cn1cnc(S(=O)(=O)N2CCCCC2c2cc(C(=O)Nc3cccc4c3CCCC4)no2)c1 (stereo unspecified) was read as TDP1 cell noCPT 13µM*, HepG2 viability 0%, ATXN viability inactive, TDP1 cell CPT 21µM*, ATXN2 expr inh -10% and TGFb SMAD3 inh 22%.
For Clc1cccc(-c2ccc(-c3nc4ccccn4c3NCc3ccccc3)cc2)c1 the results were TDP1 cell noCPT 23µM*, HepG2 viability -31%, ATXN viability inactive, TDP1 cell CPT 16µM*, ATXN2 expr inh -24% and TGFb SMAD3 inh inconclusive.
`CCCCn1c(SCC(=O)Nc2ccccc2C(F)(F)F)nc2ccsc2c1=O` gave TDP1 cell noCPT -24%, HepG2 viability -24%, ATXN viability inconclusive, TDP1 cell CPT -17%, ATXN2 expr inh -3% and TGFb SMAD3 inh inconclusive.
For COc1ccc(NC(=O)/C(=C/c2cccnc2)NC(=O)c2cccs2)cc1 the results were TDP1 cell noCPT -12%, HepG2 viability 10%, ATXN viability inactive, TDP1 cell CPT 4%, ATXN2 expr inh 3% and TGFb SMAD3 inh 1%.
For Oc1ccc(N=Nc2ccccc2C(F)(F)F)c2cccnc12 the results were TDP1 cell noCPT 1µM*, HepG2 viability -21%, ATXN viability inactive, TDP1 cell CPT 0.82µM* and TGFb SMAD3 inh -36%.
O=C(c1ccc2ncsc2c1)N1CCN(c2nc3ccccc3s2)CC1 was read as TDP1 cell noCPT 15µM*, HepG2 viability -7%, ATXN viability inactive, TDP1 cell CPT inconclusive, ATXN2 expr inh inconclusive and TGFb SMAD3 inh -26%.
CCn1c(=O)c2cc(C(=O)NC3CCC(C)CC3)sc2c2ccccc21 (stereo unspecified) was read as TDP1 cell noCPT -85%, HepG2 viability -20%, ATXN viability inactive, TDP1 cell CPT 16µM*, ATXN2 expr inh -5% and TGFb SMAD3 inh -1%.
Screening Cc1cc(Br)ccc1NC(=O)CN(C)C(=O)C1CCN(c2ncnc3sc(C)c(C)c23)CC1 returned TDP1 cell noCPT 21µM*, HepG2 viability -18%, ATXN viability inconclusive, TDP1 cell CPT inconclusive, ATXN2 expr inh inconclusive and TGFb SMAD3 inh inconclusive.
CCC(C)C(NC(=O)c1ccccc1NC(=O)c1ccc(OC)cc1)C(=O)NCCCn1ccnc1 (stereo unspecified) was read as TDP1 cell noCPT 0%, HepG2 viability 10%, ATXN viability inactive, TDP1 cell CPT 6%, ATXN2 expr inh -3% and TGFb SMAD3 inh inconclusive.
For CCCCN(CC)C(=O)Cn1c(=O)n(-c2ccc(OCC)cc2)c(=O)c2c3c(sc21)CCCC3 the results were TDP1 cell noCPT -103%, HepG2 viability 5%, ATXN viability inactive, TDP1 cell CPT inconclusive, ATXN2 expr inh -8% and TGFb SMAD3 inh -4%.
`COc1ccccc1N(Cc1ccccc1)S(=O)(=O)c1cccc(C(=O)N2CCCCC2)c1` gave TDP1 cell noCPT 18µM*, HepG2 viability -1%, ATXN viability inconclusive, TDP1 cell CPT inconclusive, ATXN2 expr inh inconclusive and TGFb SMAD3 inh inconclusive.
Screening CCn1ncc(N2CCOCC2)c(Cl)c1=O returned TDP1 cell noCPT 9%, HepG2 viability -3%, ATXN viability inactive, TDP1 cell CPT -22% and TGFb SMAD3 inh 22%.
Screening CCN1CCN(c2nc(-c3ccccc3)c3ccccc3n2)CC1 returned TDP1 cell noCPT inconclusive, HepG2 viability -11%, ATXN viability inactive, TDP1 cell CPT inconclusive, ATXN2 expr inh -18% and TGFb SMAD3 inh -23%.
For CCOc1ccccc1CNS(=O)(=O)c1cc2c(cc1C)NC(=O)CO2 the results were TDP1 cell noCPT 23µM*, HepG2 viability -21%, TDP1 cell CPT inconclusive and TGFb SMAD3 inh 0%.
CC(C)CC1C(=O)N(Cc2cn(CCC3OCCO3)nn2)CCS(=O)(=O)N1Cc1ccc(-c2cccc(N(C)C)c2)cc1 (stereo unspecified) was read as TDP1 cell noCPT 21µM*, HepG2 viability -20%, ATXN viability inconclusive, TDP1 cell CPT inconclusive, ATXN2 expr inh inconclusive and TGFb SMAD3 inh -19%.
Screening COc1ccc(NC(=O)Cn2nnc3sc4c(c3c2=O)CCC(C)C4)c(OC)c1 (stereo unspecified) returned TDP1 cell noCPT -16%, HepG2 viability -21%, ATXN viability inconclusive, TDP1 cell CPT -27%, ATXN2 expr inh -20% and TGFb SMAD3 inh inconclusive.
Screening Cc1ccc2cc(C#N)c(NCCNC(=S)NCCCN(C)C)nc2c1C returned TDP1 cell noCPT 26µM*, HepG2 viability -11%, ATXN viability inconclusive, TDP1 cell CPT inconclusive and TGFb SMAD3 inh -23%.
CC(C)NC(=O)C1(C)CCCN1C(=O)c1cc(C#N)cs1 (stereo unspecified) was read as TDP1 cell noCPT -2%, HepG2 viability -10%, ATXN viability inactive, TDP1 cell CPT 3%, ATXN2 expr inh 3% and TGFb SMAD3 inh -2%.
`COc1ccc(C)cc1NC(=O)C(=O)NNC(=O)COc1ccc(Cl)cc1` gave TDP1 cell noCPT 23µM*, HepG2 viability -14%, ATXN viability inactive, TDP1 cell CPT inconclusive, ATXN2 expr inh -34% and TGFb SMAD3 inh -20%.
`Cc1cccc(-n2ccnc2SCC(=O)Nc2nccs2)c1C` gave TDP1 cell noCPT 16µM*, HepG2 viability -9%, ATXN viability inactive, TDP1 cell CPT inconclusive, ATXN2 expr inh -4% and TGFb SMAD3 inh -11%.
For CC(C)CC(N)c1csc(Nc2ccc(C(F)(F)F)cn2)n1 (stereo unspecified) the results were TDP1 cell noCPT 6.5µM*, HepG2 viability 18µM*, ATXN viability inconclusive, TDP1 cell CPT 12µM*, ATXN2 expr inh inconclusive and TGFb SMAD3 inh inconclusive.
Screening Oc1ccc2nnc3c(Br)cnn3c2c1 returned TDP1 cell noCPT -5%, HepG2 viability -1%, TDP1 cell CPT -8% and TGFb SMAD3 inh -2%.

High-throughput results from PubChem BioAssay.
